Rows were chosen to be rich in hits. Some 5.7% of all compounds tested hit in one or more screens of this group.
hgDAF12 agonist: agonists of H. glycines DAF-12 nuclear receptor; HEK293 GAL4-hgDAF12 UAS-luciferase reporter, agonist luminescence; normalized to butyrate control; activation, % at 6.8 µM; 370,000 compounds, 1.8% hits; AID 687014;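 active means activation above a cutoff set at the mean of all screened compounds plus 3 SD, cut at about 10% in these data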;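 further: 0% = DMSO wells and 100% = sodium butyrate wells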
DAX1 inh-1: blocks DAX1 repression of SF-1 activated StAR promoter; HEK293T StAR-luciferase reporter, SF-1/DAX-1 repression relief; inhibition, % at 6.8 µM; 370,000 compounds, 1.1% hits; AID 652010;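 active means inhibition above the mean over all tested compounds plus 3 SD, cut at about 3.6% in these data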;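 further: 0% = DAX-1 cells with DMSO and 100% = cells lacking DAX-1 with DMSO; higher inhibition means more luminescence from relief of DAX-1 repression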
ssDAF-12 act: activators of S. stercoralis DAF-12 nuclear receptor | AID 652126 | HEK293 ssDAF-12/GRIP1 lit1-tk-luc reporter, luminescence; % of 3 µM dafachronic acid response | activation, % at 6.8 µM | 370,000 compounds, 1% hits;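 active means activation above the mean over all tested compounds plus 3 SD, cut at about 0.9% in these data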;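 further: 0% = DMSO-only wells and 100% = 3 µM delta7-dafachronic acid wells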
AHR act: activates the human aryl hydrocarbon receptor | activation, % at 5 µM | 320,000 compounds, 2.5% hits | AHR-responsive luciferase reporter cells, luminescence; in the data active means activation above about 47%;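 further: 0% = vehicle wells and 100% = reference agonist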
Target sequence (P35869 whole entry, looked up): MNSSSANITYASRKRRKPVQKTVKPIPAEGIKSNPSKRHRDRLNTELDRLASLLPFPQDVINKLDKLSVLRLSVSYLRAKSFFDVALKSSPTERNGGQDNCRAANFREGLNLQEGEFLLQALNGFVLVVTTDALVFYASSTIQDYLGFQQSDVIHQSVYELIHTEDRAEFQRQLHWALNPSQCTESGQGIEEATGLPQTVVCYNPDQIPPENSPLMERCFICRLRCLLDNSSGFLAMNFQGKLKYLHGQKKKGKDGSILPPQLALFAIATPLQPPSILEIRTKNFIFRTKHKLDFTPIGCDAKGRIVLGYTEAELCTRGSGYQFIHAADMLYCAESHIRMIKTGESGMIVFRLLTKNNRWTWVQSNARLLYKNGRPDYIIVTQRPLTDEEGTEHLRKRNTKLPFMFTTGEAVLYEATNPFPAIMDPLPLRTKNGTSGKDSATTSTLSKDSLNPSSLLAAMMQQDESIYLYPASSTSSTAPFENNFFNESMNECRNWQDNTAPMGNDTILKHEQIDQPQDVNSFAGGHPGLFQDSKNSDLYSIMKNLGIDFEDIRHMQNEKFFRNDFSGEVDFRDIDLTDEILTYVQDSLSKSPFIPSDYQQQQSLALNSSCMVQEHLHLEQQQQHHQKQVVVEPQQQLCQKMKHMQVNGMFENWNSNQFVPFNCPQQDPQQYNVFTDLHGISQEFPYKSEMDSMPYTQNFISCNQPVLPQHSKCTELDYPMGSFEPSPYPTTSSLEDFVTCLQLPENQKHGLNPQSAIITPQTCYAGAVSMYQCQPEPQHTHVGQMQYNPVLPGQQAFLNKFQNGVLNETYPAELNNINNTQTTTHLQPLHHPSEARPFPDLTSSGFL
DAX1 inh-2: inhibitors of human orphan nuclear receptor DAX1 (NR0B1). P51843. HEK293 Gal4-DAX1 luciferase reporter, luminescence. inhibition, % at 6.75 µM. 340,000 compounds, 0.99% hits;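 active means inhibition above the mean over all tested compounds plus 3 SD, cut at about 4.2% in these data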;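 further: 0% = DAX1-transfected cells with DMSO and 100% = empty-vector control cells with DMSO; inhibition shows as a rise in luminescence from relieved DAX1 repression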
hcDAF-12 act: activates DAF-12 receptor from parasite H. contortus; activation, % at 6.8 µM; 370,000 compounds, 1.4% hits; HEK293 hcDAF-12 lit1-tk-luc reporter, luminescence; 0% DMSO, 100% Δ7-dafachronic acid;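 active means activation above the mean of all tested compounds plus 3 SD, cut at about 5.5% in these data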;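 further: 100% = response to 3 µM Δ7-dafachronic acid high control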
An asterisk follows results filed as active.

Cc1nc2ccccc2c(=O)n1/N=C/c1ccco1 was read as hgDAF12 agonist 4, DAX1 inh-1 1, ssDAF-12 act -1, AHR act 1, DAX1 inh-2 0 and hcDAF-12 act -3.
For O=C(Nc1ccc(F)cc1F)Nc1ccc(F)cc1F the results were hgDAF12 agonist -3, DAX1 inh-1 0, ssDAF-12 act -2, AHR act -3, DAX1 inh-2 -2 and hcDAF-12 act -2.
C=CCn1c(NCc2ccccc2)nc2ccccc21 was read as hgDAF12 agonist 1, DAX1 inh-1 0, ssDAF-12 act -1, AHR act 11, DAX1 inh-2 7.1* and hcDAF-12 act 2.
CC1(C)CC(=O)N(Cc2ccccc2)C(=O)C1 was read as hgDAF12 agonist -2, DAX1 inh-1 -1, ssDAF-12 act -1, AHR act 0, DAX1 inh-2 4.5* and hcDAF-12 act 1.
Screening Cc1ccc(-c2nc3c(Cl)cc(Cl)cc3c(=O)n2O)cc1 returned hgDAF12 agonist 0, DAX1 inh-1 0, ssDAF-12 act 0, AHR act 65*, DAX1 inh-2 1 and hcDAF-12 act 6.0*.
`Cc1cc(C(=O)N(C)C2CCCCC2)no1` gave hgDAF12 agonist 1, DAX1 inh-1 1, ssDAF-12 act -1, AHR act 2, DAX1 inh-2 1 and hcDAF-12 act -1.
CCOC(=O)/C(C#N)=C/Nc1ccccc1OC was read as hgDAF12 agonist 13*, DAX1 inh-1 1, ssDAF-12 act 0, AHR act 5, DAX1 inh-2 2 and hcDAF-12 act 3.
For C/C(=N\NC(=O)c1ccccc1OCCOc1ccccc1)c1ccccc1F the results were hgDAF12 agonist 1, DAX1 inh-1 -4, ssDAF-12 act 0, DAX1 inh-2 -1 and hcDAF-12 act 1.
Screening CC(NC(=O)c1c(O)c2ccccc2n(C)c1=O)c1ccccc1 (configuration not stated) returned hgDAF12 agonist 5, DAX1 inh-1 0, ssDAF-12 act 0, AHR act 14, DAX1 inh-2 3 and hcDAF-12 act 6.0*.
Cc1ccc(NC2=Nc3ccccc3N3C2=Nc2c(c(C)nn2-c2ccccc2)C3c2ccc(O)c(O)c2)cc1 (configuration not stated) was read as hgDAF12 agonist 1, DAX1 inh-1 0, ssDAF-12 act -2, DAX1 inh-2 0 and hcDAF-12 act 3.
Screening C/C(=N\NC(=O)CC1N=C(Cc2ccccc2)NNC1=O)c1ccc(C)cc1 (configuration not stated) returned hgDAF12 agonist 5, DAX1 inh-1 0, ssDAF-12 act -1, AHR act 18, DAX1 inh-2 0 and hcDAF-12 act -1.
For CC(=O)c1cccc(N2C(=NC(=O)COc3ccccc3)SC3CS(=O)(=O)CC32)c1 (configuration not stated) the results were hgDAF12 agonist -3, DAX1 inh-1 0, ssDAF-12 act -1, AHR act -1, DAX1 inh-2 1 and hcDAF-12 act -3.
`CCOc1cc(C2NC(=O)NC(O)(C(F)(F)F)C2C(=O)c2ccc(OC)cc2)ccc1O` (configuration not stated) gave hgDAF12 agonist 1, DAX1 inh-1 0, ssDAF-12 act -1, AHR act -1, DAX1 inh-2 1 and hcDAF-12 act -1.
For COc1cc(SC)ccc1C(=O)Nc1c(C)cccc1C the results were hgDAF12 agonist 0, DAX1 inh-1 -1, ssDAF-12 act -2, AHR act 1, DAX1 inh-2 1 and hcDAF-12 act -2.
`COc1cc(C2C(C#N)=C(C)NC3=C2C(=O)c2ccccc23)cc(OC)c1OC` (configuration not stated) gave hgDAF12 agonist -3, DAX1 inh-1 1, ssDAF-12 act 0, AHR act 113*, DAX1 inh-2 0 and hcDAF-12 act 4.
Screening Clc1nc(-c2ccccc2)c2ccccc2n1 returned hgDAF12 agonist -1, DAX1 inh-1 0, ssDAF-12 act -1, AHR act -1, DAX1 inh-2 0 and hcDAF-12 act 0.
For Cn1c(=O)c2c(ncn2CC(=O)OCC(=O)Nc2cc(Cl)ccc2C#N)n(C)c1=O the results were hgDAF12 agonist 0, DAX1 inh-1 0, ssDAF-12 act 1, AHR act 29, DAX1 inh-2 1 and hcDAF-12 act 6.0*.
For COc1ccc(Br)cc1-c1noc(-c2ccccc2F)n1 the results were hgDAF12 agonist -2, DAX1 inh-1 0, ssDAF-12 act -1, AHR act 9, DAX1 inh-2 -1 and hcDAF-12 act 0.
For S=C(Nc1ccccc1)N1CCN(c2ccccn2)CC1 the results were hgDAF12 agonist -3, DAX1 inh-1 -1, ssDAF-12 act 1.9*, AHR act -3, DAX1 inh-2 0 and hcDAF-12 act -2.
For FC(F)(F)c1ccccc1Cc1c(-c2cccc(Br)c2)nc2c3ccccc3ccn12 the results were hgDAF12 agonist 9, DAX1 inh-1 1, ssDAF-12 act 1.4* and hcDAF-12 act 5.8*.
Screening Cc1cc(C)cc(N(C(=O)c2csnn2)C(C(=O)NC(C)(C)C)c2ccncc2)c1 (configuration not stated) returned hgDAF12 agonist -3, DAX1 inh-1 -2, ssDAF-12 act -1, AHR act 2, DAX1 inh-2 3 and hcDAF-12 act 0.
Screening CCOC(=O)c1c(C)[nH]c(C)c1C(=O)Cn1nnc(-c2ccccc2C)n1 returned hgDAF12 agonist 0, DAX1 inh-1 -1, ssDAF-12 act -1, AHR act 49*, DAX1 inh-2 0 and hcDAF-12 act -2.
For Cc1ccnc(NC(=O)c2cnc(Cl)c(Cl)c2)c1 the results were hgDAF12 agonist 3, DAX1 inh-1 0, ssDAF-12 act 0, AHR act 58*, DAX1 inh-2 1 and hcDAF-12 act -1.
Screening Cc1ccc(-c2nc3sc4c(c3c(=O)n2N)CCCC4)cc1 returned hgDAF12 agonist 12*, DAX1 inh-1 3, ssDAF-12 act 0, AHR act -8, DAX1 inh-2 2 and hcDAF-12 act 5.8*.
For CC(=O)Nc1ccc2nc(SCC(=O)N3CCOCC3)sc2c1 the results were hgDAF12 agonist 6, DAX1 inh-1 0, ssDAF-12 act -1, AHR act 2, DAX1 inh-2 0 and hcDAF-12 act 0.
`Cc1cc(C(=O)COC(=O)c2cccn2C)c(C)n1Cc1ccco1` gave hgDAF12 agonist 5, DAX1 inh-1 4.1*, ssDAF-12 act -1, AHR act -1, DAX1 inh-2 -4 and hcDAF-12 act 3.
`Cc1ccc(-c2cc(C(=O)Nc3nccs3)c3ccccc3n2)o1` gave hgDAF12 agonist -1, DAX1 inh-1 0, ssDAF-12 act -1, AHR act 55*, DAX1 inh-2 -2 and hcDAF-12 act 3.
For S=c1[nH]nc(-c2cc(-c3ccccn3)nc3ccccc23)o1 the results were hgDAF12 agonist 1, DAX1 inh-1 0, ssDAF-12 act -1, AHR act 73*, DAX1 inh-2 -2 and hcDAF-12 act 2.
Screening COc1ccc(C(=O)COC(=O)c2ccc(Cl)nc2)c(OC)c1 returned hgDAF12 agonist 0, DAX1 inh-1 0, ssDAF-12 act -1, AHR act 1, DAX1 inh-2 2 and hcDAF-12 act -1.

Screens (PubChem)
